SW480 rereplic: inducers of DNA re-replication in SW480 colon cancer cells; Potency, µM (series often up to 46.1 µM), for the others: at the highest dose re-replication activation, hits mostly activators; SW480 DNA re-replication, Hoechst DNA content imaging, 48 h; 1.8% of 340,000 active; AID 624297; also: potency is read from the fitted curve at half-maximal effect; % of control where 0% means no effect; nearly all actives have a fitted effect of over 55% in size
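Readout is total intensity of Hoechst-stained nuclei, excited at 405 nm and collected at 500-530 nm. Compound treatment lasted 48 hr at 37 C in 5% CO2 before staining.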
RORgamma inh: blocks mouse ROR gamma transcriptional activity | Drosophila S2 Gal4-RORgamma UAS-luciferase reporter, 20 h | 5.4% of 310,000 active | AID 2551 | Potency, µM (top dose mostly 53.6 µM), without a hit: at the highest dose activity change, negative = inhibition, usual class: inhibitors; also: potency is read from the fitted curve at half-maximal effect; % is scaled to controls: 0 for no effect and ±100 for the full control effect; nearly all actives have a fitted effect of over 60% in size
Target sequence (P51450 whole entry, looked up, the tested form may be a part): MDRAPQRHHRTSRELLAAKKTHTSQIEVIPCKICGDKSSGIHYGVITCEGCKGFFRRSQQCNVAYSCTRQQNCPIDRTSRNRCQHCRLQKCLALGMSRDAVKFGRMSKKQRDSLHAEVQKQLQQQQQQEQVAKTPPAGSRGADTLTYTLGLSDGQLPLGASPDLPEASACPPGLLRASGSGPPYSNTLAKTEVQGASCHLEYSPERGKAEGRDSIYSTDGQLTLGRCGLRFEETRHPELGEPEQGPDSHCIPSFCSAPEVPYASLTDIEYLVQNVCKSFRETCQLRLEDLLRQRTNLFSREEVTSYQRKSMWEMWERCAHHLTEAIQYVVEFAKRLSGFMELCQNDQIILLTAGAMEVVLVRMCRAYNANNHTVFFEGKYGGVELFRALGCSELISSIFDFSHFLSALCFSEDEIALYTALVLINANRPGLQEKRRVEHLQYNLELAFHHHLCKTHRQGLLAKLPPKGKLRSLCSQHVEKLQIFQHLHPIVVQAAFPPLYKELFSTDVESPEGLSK
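Luminescence from a UAS-regulated Photinus luciferase reporter in stably transfected Drosophila Schneider cells is measured; decreased signal marks ROR gamma inhibition. Fusion expression is induced by 700 uM copper sulfate for 20 hr.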
VP16 counter: counter-screen for ROR gamma inhibitors: Gal4-VP16 reporter; AID 2546; 3.5% of 310,000 active; Drosophila S2 Gal4-VP16 UAS-luciferase, luminescence, 20 h; Potency, µM (series often up to 53.6 µM), for the others: top-dose activity, negative = inhibition, usual class: inhibitors;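 also: Gal4-VP16 expression switched on by copper sulfate through the metallothionein promoter; potency is read from the fitted curve at half-maximal effect; % is scaled to controls: 0 for no effect and ±100 for the full control effect; nearly all actives have a fitted effect of over 50% in size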
MCF10A rereplic: DNA re-replication induction in MCF 10a cells; Potency, µM (highest dose often 46.1 µM), without a hit: at the top dose activity, positive = re-replication, hits mostly activators; 2.9% of 350,000 active; MCF 10A DNA re-replication, Hoechst nuclear intensity, 48 h; AID 624296; also: potency is read from the fitted curve at half-maximal effect; % of control where 0% means no effect; nearly all actives have a fitted effect of over 50% in size
IL1B secr inh: blocks inflammasome-driven IL-1 beta release | THP-1 LPS/ATP IL-1B secretion, AlphaLISA, 16 h; hits give low values | activity change, % at 57.5 µM | 4.7% of 360,000 active; in the data active = activity change below about -50%; inconclusive = mostly about -30% to -49%; also: % is scaled to controls: 0 for no effect and ±100 for the full control effect
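THP-1 cells pretreated 1 hr with compounds (up to 57.5 uM final), then stimulated with LPS (250 ng/mL final) plus ATP (1.25 mM final); secreted IL-1B measured by AlphaLISA after 16 hr, decreased signal indicating inhibition.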
* hit, by the source's call; u = inconclusive; x = no result shown; [ ] = another dose, or the depositor's remark. The list is not random: actives were taken first. Their share in the collection is about 11%. Unless noted, calls follow the shape of the dose curve; as a rule, active = well fitted curve in the direction sought with a large enough effect; inconclusive = small, poorly fitted or top-dose-only effect, or another doubt; inactive = no such curve, though single readings can be large; an effect the other way counts as inactive or inconclusive.

SMILES	SW480 rereplic	RORgamma inh	VP16 counter	MCF10A rereplic	IL1B secr inh
COc1cc(/C=N/NC(=O)c2nc(-c3ccccc3)n(-c3ccccc3)n2)ccc1O	-12%	-1%	-6%	-2%	-3
OCC1CCCCN1C(=S)Nc1ccc(Cl)cc1Cl (centres undefined)	u	u	u	0.82µM*	-7
O=C(CS(=O)(=O)c1ccccc1)Nc1ccc(Br)cn1	-1%	30%	2%	2%	-20
COc1cccc(CN2CC34CC(c5ccc(C(C)=O)cc5)C(CC3S2(=O)=O)O4)c1 (centres undefined)	x	8%	8%	x	x
O=C(Nc1ccc(Cl)cc1)Nc1ccccc1CC[N+](=O)[O-]	-1%	-27%	-3%	29%	-15
O=C(N/N=C/c1ccc([N+](=O)[O-])o1)c1cc2ccccc2o1	u	u	u	u	-10
CCCCCCCNC(=O)C1(CC2CC(c3cccc(Br)c3)=NO2)CCNCC1 (centres undefined)	5%	23%	-15%	u	-102*
COc1ccc(NC(=O)COC(=O)C2CC(=O)N(CCc3ccc(OC)c(OC)c3)C2)cc1Cl (centres undefined)	u	x	x	9%	-3
CCC1CN(C(=O)N2CCC(C(=O)NCc3cc(OC)c(OC)c(OC)c3)CC2)c2ccccc2O1 (centres undefined)	-4%	15%	6%	3%	1
COC(=O)C1=CN(Cc2ccc(OC)c(OC)c2)C=C(C(=O)OC)C1c1ccc(F)cc1	21µM*	u	10%	18µM*	-14
Cc1ccc(C(=O)NCc2ccccn2)cc1S(=O)(=O)N1CCCCC1	12%	0%	-15%	-7%	-2
CCn1c(SCC(=O)N(C)C)nc2cc(S(=O)(=O)N3CCOCC3)ccc21	-2%	x	x	-2%	-2
CC(C)C(C)(C)C(C)(C)C(C)(C)S	x	2%	-6%	x	x
O=C(Nc1ccccc1C(F)(F)F)NC1(C(=O)N2CCOCC2)CCCCC1	u	x	x	u	49
CC(C)CC1(C)N=C(c2ccccc2)C(=S)N1 (centres undefined)	5%	2.8µM*	2.8µM*	-15%	-11
Cc1ccc(S(=O)(=O)/N=C2\C=C(NS(=O)(=O)c3ccccc3)C(=O)c3ccccc32)cc1	99%	x	x	u	49
Cc1cccc(-n2nnc(C(=O)Nc3ccc(F)cc3)c2N)c1	-15%	u	-2%	15%	-13
CN(C)/C=C(\C#N)C(=O)N/N=C(\CC(=O)C(F)(F)F)c1ccco1	-2%	4.5µM*	-19%[10 µM]	2%	10
O=C(NC1CCN(C(=O)N2c3ccccc3Sc3ccccc32)CC1)c1ccco1	u	5%	u	u	-8
Cc1ccccc1-n1ncc2c(SCC(=O)NC3CCCC3)ncnc21	-9%	u	u	1%	-71*
Cc1cccc(-c2nnc(SCc3nc4ccccc4[nH]3)n2Cc2ccco2)c1	-9%[9.22 µM]	-44%	-4%	u	-16
C=C(NC(=O)C(=C)NC(=O)c1csc(C2=N[C@@H]3c4csc(n4)[C@@H]4NC(=O)c5csc(n5)[C@@H]([C@](C)(O)[C@H](C)O)NC(=O)[C@@H]5CSC(=N5)/C(=C/C)NC(=O)[C@@H]([C@H](C)O)NC(=O)c5csc(n5)[C@]3(CC2)NC(=O)[C@@H](C)NC(=O)C(=C)NC(=O)[C@@H](C)NC(=O)[C@@H]([C@@H](C)CC)N[C@H]2C=Cc3c([C@H](C)O)cc(nc3[C@@H]2O)C(=O)O[C@H]4C)n1)C(N)=O	7.2µM*	1%[2.98 µM]	0%[17 µM]	8.1µM*	x
FC(F)(F)c1cccc(N2CCN(C(=S)NC3CCCC3)CC2)c1	6%	u	u	u	-57*
Cc1nc(Cl)cc(N/N=C/c2ccc(O)cc2)n1	-11%	u	20%	0%	5
Cc1ccc(/C=N/NC(=O)c2nnn(-c3nonc3N)c2C(C)C)s1	-7%	2.2µM*	7.1µM*	0%	3
SMILES	SW480 rereplic	RORgamma inh	VP16 counter	MCF10A rereplic	IL1B secr inh
Cc1ccc2nc(N(CCCN(C)C)C(=O)c3cc4ccccc4oc3=O)sc2c1	-1%	-8%	-23%	16%	-51*
CC(=O)Nc1sc(C)c(C)c1C(=O)OCC(=O)Nc1cccc(C)c1	u	x	x	8.2µM*	-59*
CCOC(=O)C1=C(COC(=O)/C=C/c2ccc(OCC)c(OC)c2)NC(=O)NC1C (centres undefined)	0%	x	x	8%	-8
COc1ccccc1/C=C/c1nc(S(=O)(=O)c2ccccc2)c(N2CCC(C(N)=O)CC2)o1	18µM*	20%	-6%	u	-27
COc1ccccc1Nc1ncnc2c1c(C)c(C)n2CCO	2%	7%	14%	11%	u
COc1ccc(C)cc1N1C(=N)/C(=C2/Nc3ccccc3S2)C(c2ccccc2)C1=O (centres undefined)	u	2.5µM*	8.9µM*	23µM*	-11
CC1CCC(N(C)C(=O)CN2C(=O)NC(c3ccccc3)(c3ccccc3)C2=O)CC1 (centres undefined)	x	x	x	x	3
c1ccc(-c2nc(-c3nccc4ccccc34)oc2-c2ccccc2)cc1	7.3µM*	u	-6%	u	-19
C[C@H](N)C(=O)NCC(=O)N[C@H]1CSSC[C@@H](C(=O)O)NC(=O)[C@H](CO)NC(=O)[C@H]([C@@H](C)O)NC(=O)[C@H](Cc2ccccc2)NC(=O)[C@H]([C@@H](C)O)NC(=O)[C@H](CCCCN)NC(=O)[C@@H](Cc2c[nH]c3ccccc23)NC(=O)[C@H](Cc2ccccc2)NC(=O)[C@H](Cc2ccccc2)NC(=O)[C@H](CC(N)=O)NC(=O)[C@H](CCCCN)NC1=O	x	3%	-2%	x	x
O=C(N/N=C/c1cccs1)C(=O)Nc1cccc(Cl)c1	-4%	3.2µM*	10µM*	3%	7
COc1ccc(N(C(=O)C2CCCCC2)S(=O)(=O)c2cccc3cccnc23)cc1	u	2%	0%	u	-52*
CN(CC(=O)Nc1cccc(F)c1)C(=O)/C=C/c1ccc2ccccc2n1	2%	12%	-11%	-2%	-51*
CC1=C(C(=O)N2CCOCC2)CC(CC(=O)NCc2ccco2)C(=O)N1CCC1=CCCCC1 (centres undefined)	x	x	x	x	-15
COc1ccc(-c2oc3c(c2C#CCCCCO)C(OCCO)CC3)cc1 (centres undefined)	x	x	x	x	-17
COc1ccc(OCCCC(=O)Nc2ccc(S(=O)(=O)N3CCOCC3)cc2)cc1	-17%	x	x	-7%	12
CN(C)c1ccc(C=NNC(=O)c2cccc3ccccc23)c(Cl)c1	18µM*	x	x	18%	35
NC(=S)NN=Cc1nccc2c(C(F)(F)C(F)(F)C(F)(F)F)cccc12	x	x	x	x	117
CC1(O)CC(c2ccc(Cl)cc2)=NN1C(=O)c1ccc([N+](=O)[O-])cc1 (centres undefined)	u	u	u	u	-88*
Cc1cc2c(c(C)c1CCO[C@@H]1O[C@H](CO)[C@@H](O)[C@H](O)[C@H]1O)C(=O)[C@@H](C)[C@@H]2O	-2%	x	x	18µM*	-8
COC(=O)c1cc(S(=O)(=O)N2CCCC2)c(Cl)cc1Cl	6%	-7%	17%	9%	u

Screening results deposited in PubChem by National Center for Advancing Translational Sciences (NCATS).
